Whole data set: some 33,000 sequences, median “E-score (-0.5 to 0.5)” near -0.011, cut for the highest 2% near 0.28. What follows is part of a selection rich in the highest values, with near analogues and random picks from the rest.
Biological target: T1, Gcr1 (UniProt P07261)
T1 sequence: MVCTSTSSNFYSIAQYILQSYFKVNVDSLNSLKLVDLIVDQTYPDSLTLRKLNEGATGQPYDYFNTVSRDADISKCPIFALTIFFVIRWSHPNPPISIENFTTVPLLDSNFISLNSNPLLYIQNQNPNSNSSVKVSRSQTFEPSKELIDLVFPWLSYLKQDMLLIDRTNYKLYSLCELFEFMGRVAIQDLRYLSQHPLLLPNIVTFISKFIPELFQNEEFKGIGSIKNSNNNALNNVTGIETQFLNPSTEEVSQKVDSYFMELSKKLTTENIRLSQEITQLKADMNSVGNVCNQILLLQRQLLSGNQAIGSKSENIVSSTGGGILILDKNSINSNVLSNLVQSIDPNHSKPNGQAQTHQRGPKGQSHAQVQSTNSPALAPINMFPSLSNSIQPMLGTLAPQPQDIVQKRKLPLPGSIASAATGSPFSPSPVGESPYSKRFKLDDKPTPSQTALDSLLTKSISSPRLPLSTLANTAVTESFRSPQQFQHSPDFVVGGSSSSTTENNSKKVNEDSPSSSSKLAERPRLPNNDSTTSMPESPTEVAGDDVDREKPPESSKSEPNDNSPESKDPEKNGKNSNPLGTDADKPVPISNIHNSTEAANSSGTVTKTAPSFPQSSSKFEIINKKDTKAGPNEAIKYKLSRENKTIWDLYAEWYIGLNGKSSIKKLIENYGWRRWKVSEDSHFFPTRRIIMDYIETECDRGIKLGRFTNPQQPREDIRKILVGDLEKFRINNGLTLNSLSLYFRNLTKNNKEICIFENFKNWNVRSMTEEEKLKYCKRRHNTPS
Assay: PBM E-score (8-mer binding enrichment) (E-score (-0.5 to 0.5)); higher = stronger / more preferred TF binding
Conditions: protein concentration: 100 nM; construct: GST-full length
Outline: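 Using PURExpress in vitro transcription/translation, GST-tagged yeast transcription factors were made in full-length or DNA-binding-domain form. These were applied at about 100-200 nM to double-stranded universal all-10-mer Agilent arrays, and bound protein was detected with fluorescent anti-GST. Scans were normalised with masliner before the Universal PBM Analysis Suite assigned E-scores to ungapped eight-base words pooled with their reverse complements.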

| Sequence | PBM E-score |
| --- | --- |
| ACTGCGTA | 0.062 |
| CTGGAACC | 0.375 |
| AGTCCCGA | -0.15 |
| AGTCCTCG | -0.0287 |
| CCCAGAAG | 0.233 |
| AACCAGAT | 0.228 |
| AGATGCTG | 0.282 |
| CGTGGAAC | -0.113 |
| GATGCCAC | 0.342 |
| CTGTATCC | 0.207 |
| ATAGGATA | -0.0284 |
| ACGCTTCA | -0.0408 |
| AAATCCAA | 0.142 |
| ATAGCATC | 0.0848 |
| GGCGTCCA | 0.436 |
| ATAATTAC | 0.0678 |
| GTCGTTGA | -0.219 |
| AACCATCG | -0.148 |
| AGTCGGAC | -0.093 |
| GACCACAA | 0.0254 |
| ACGTAGCT | 0.282 |
| TGAGCCCA | 0.0335 |
| CAGGCAGA | -0.0141 |
| GCCAAAAC | 0.128 |

| Sequence | PBM E-score |
| --- | --- |
| ACTACAAC | 0.0309 |
| GAGGTGCA | -0.125 |
| ACGGTGGG | 0.116 |
| ATCCACTG | 0.0833 |
| AAGAGGGG | 0.0114 |
| AGACACTA | -0.0252 |
| CGGATTCC | 0.463 |
| CGGGTTAC | -0.0158 |
| CAGAAGCA | 0.0126 |
| AGATTCCC | 0.265 |
| AGCCCCGA | -0.108 |
| CTGGACGA | -0.0396 |
| AGATTGTA | -0.193 |
| AGTAACTC | -0.155 |
| GACGCTGC | 0.332 |
| TACTGGAA | 0.446 |
| ATGTTGTA | 0.104 |
| GAGAAGAA | 0.0707 |
| ACAGGATC | 0.197 |
| GATTCCAA | 0.416 |
| ACGCATCT | 0.151 |
| GGTTAACC | -0.194 |
| AGTGGATC | 0.286 |
| GCTTCTGA | 0.0646 |

| Sequence | PBM E-score |
| --- | --- |
| ACTACCCA | -0.135 |
| CTTTGAGC | -0.149 |
| GAAGAAGA | 0.183 |
| GCACCCAA | 0.303 |
| CGCTAGGC | -0.216 |
| GGATCAAC | -0.00409 |
| AACGTCTA | 0.00101 |
| GCTATTTA | -0.162 |
| ACGGCTCA | -0.123 |
| AAGAAGCA | 0.165 |
| ACACTTAG | -0.0488 |
| ACTAACCA | 0.117 |
| ACGCAGAT | 0.151 |
| AGGGTTCC | 0.312 |
| CCTGTGAG | -0.218 |
| GCAGCTGC | 0.249 |
| GAGAGGAA | 0.128 |
| ACGAGCAC | -0.0665 |
| CCAGAGCG | -0.144 |
| GAAGCCGA | 0.401 |
| CAAGTTCG | -0.0211 |
| ACTTTGCA | -0.0113 |
| ACGCAGCT | 0.308 |
| AAGATTAA | 0.233 |
